# High-throughput results: PubChem, National Center for Advancing Translational Sciences (NCATS)
# Most compounds without a hit are left out; they make up all but 15% or so of the library.
# DT40 TDP1 CPT – growth inhibition of DT40 Tdp1-/-;hTDP1 cells with camptothecin (screen for TDP1 inhibitors); 12% of 420,000 active; Potency, µM (titrated, usually from 46.2 µM), for the others: at the highest dose activity change, negative = growth inhibition, most hits filed as inhibitors; chicken DT40 Tdp1-/-;hTDP1 cells + 20 nM CPT, ATP luminescence, 48 h; also: nearly all actives have a fitted effect of over 55% in size
#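 Chicken DT40 Tdp1-/- cells complemented with human TDP1, 400 cells/well, exposed to compounds plus 20 nM camptothecin for at least 48 h at 37 C; viability read as ATP content by CellTiter-Glo luminescence.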
# 12-LOX inh – blocks human arachidonate 12S-lipoxygenase | 1.1% of 580,000 active | Potency, µM (titrated, usually from 108 µM), inactives show top-dose activity change, negative = inhibition, hits mostly inhibitors | P18054 | purified 12hLO, xylenol orange hydroperoxide absorbance | AID 1671190
#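 Purified human 12hLO (150 nM final) in 25 mM Hepes, 0.01% Triton X-100, pH 7.0 was preincubated 15 min at room temperature with compound. Then 40 uM arachidonic acid was added, 30 min. Hydroperoxide was read by Fe-XO absorbance ratio 573/405 nm.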
# ELG1 DNA repair – inhibitors of ELG1-dependent DNA repair in HEK293T cells; HEK293T ELG1-luciferase reporter, luminescence, 16 h; DNA damage induced by 5-fluorouridine; Potency, µM (highest dose often 46.1 µM), without a hit: at the highest dose activity change, negative = inhibition, hits mostly inhibitors; 2.3% of 330,000 active; AID 504467; also: nearly all actives have a fitted effect of over 55% in size
#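 DMSO vehicle served as the neutral condition. Each well held 2,000 cells given 5-fluorouridine plus compound; after 16 hr at 37 °C/5% CO2, ONE-Glo was added and luciferase measured 30 min later.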
# Gal4-VP16 FLuc – counter-screen for ROR gamma inhibitors: Gal4-VP16 reporter; Drosophila S2 Gal4-VP16 UAS-luciferase, luminescence, 20 h; 3.5% of 310,000 active; Potency, µM (highest dose often 53.6 µM), inactives show top-dose activity, negative = inhibition, most hits filed as inhibitors;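 also: Gal4-VP16 expression switched on by copper sulfate through the metallothionein promoter; nearly all actives have a fitted effect of over 50% in size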
# RORg inh – ROR gamma (mouse) transcription inhibition. P51450. Drosophila S2 Gal4-RORgamma UAS-luciferase reporter, 20 h. 5.4% of 310,000 active. AID 2551. Potency, µM (series often up to 53.6 µM), for the others: at the top dose activity change, negative = inhibition, most hits filed as inhibitors; also: nearly all actives have a fitted effect of over 60% in size
# Target sequence (P51450 whole entry, looked up, the tested form may be a part): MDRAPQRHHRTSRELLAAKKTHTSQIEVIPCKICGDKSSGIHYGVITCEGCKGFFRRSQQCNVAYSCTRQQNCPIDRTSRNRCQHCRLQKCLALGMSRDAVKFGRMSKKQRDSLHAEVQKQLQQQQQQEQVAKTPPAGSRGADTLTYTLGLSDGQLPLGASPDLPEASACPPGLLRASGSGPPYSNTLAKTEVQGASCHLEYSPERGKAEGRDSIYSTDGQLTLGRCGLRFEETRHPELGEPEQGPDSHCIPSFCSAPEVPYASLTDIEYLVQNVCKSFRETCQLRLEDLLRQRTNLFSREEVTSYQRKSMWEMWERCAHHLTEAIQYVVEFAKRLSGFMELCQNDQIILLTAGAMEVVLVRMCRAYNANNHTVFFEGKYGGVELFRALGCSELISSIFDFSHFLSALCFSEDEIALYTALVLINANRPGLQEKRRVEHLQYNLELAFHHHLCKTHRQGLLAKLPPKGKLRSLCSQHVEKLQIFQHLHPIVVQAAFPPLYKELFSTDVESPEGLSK
#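 Drosophila S2 cells stably expressing Gal4-DBD/mouse RORγ fusion under metallothionein promoter plus UAS-luciferase; compound 1 h, then 700 uM CuSO4 induction for 20 h at ambient temperature; inhibition read as reduced luminescence.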
# TDP1 cell noCPT – qHTS for Inhibitors of human tyrosyl-DNA phosphodiesterase 1 (TDP1): qHTS in cells in absence of CPT | DT40 Tdp1-/- hTDP1 cells, no CPT, ATP luminescence, 48 h | Potency, µM (series often up to 46.2 µM), without a hit: top-dose activity change, negative = growth inhibition, most hits filed as inhibitors | 15% of 420,000 active; also: nearly all actives have a fitted effect of over 55% in size
#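 Chicken DT40 Tdp1-/- cells complemented with human TDP1, screened without camptothecin (DMSO vehicle only), 400 cells/well. Compounds pin-transferred, cells incubated at 37 °C for at least 48 hr. Growth read as ATP-dependent luminescence (CellTiter-Glo, 30 min at RT).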
# Active calls of the source: *; ? = inconclusive; / = not tested or not shown; ! = repeats disagree; [ ] = another dose, or the depositor's remark. Calls follow the shape of the dose curve; as a rule, active = well fitted curve in the direction sought with a large enough effect; inconclusive = small, poorly fitted or top-dose-only effect, or another doubt; inactive = no such curve, though single readings can be large; an effect the other way counts as inactive or inconclusive. % is scaled to controls: 0 for no effect and ±100 for the full control effect; potency is read from the fitted curve at half-maximal effect.
SMILES,DT40 TDP1 CPT,12-LOX inh,ELG1 DNA repair,Gal4-VP16 FLuc,RORg inh,TDP1 cell noCPT
CCOC(=O)COc1ccc2c(=O)c(Oc3cc(C)c(Cl)c(C)c3)coc2c1,/,7.0%,/,/,/,/
COC(=O)c1ccc(NC(=O)N2CCCC(CN3CCOCC3)CC2)cc1 (configuration not stated),/,13.8%,/,/,/,/
Cc1cccc(C(=O)N2CCc3cc(CNC(=O)CCc4ccccc4)ccc32)c1,14.6µM*,-22.2%,/,/,/,13µM*
CCOC(=O)CC1(NC(=O)c2cc(COc3cccc(OC)c3)on2)CCCCC1,23.1µM*,18.6%,?,?,?,10.3µM*
Cc1nc2cc(NC(=O)COc3ccc(Cl)cc3Cl)ccc2o1,/,9.9%,/,/,/,/
FC(F)(F)c1cc(Cl)c2nc(-c3ccccc3)c(Cc3ccsc3)n2c1,-17.1%,-48.1%,/,/,/,-16.3%
Cc1ccccc1-c1noc(-c2cc(-c3ccc(F)cc3)n[nH]2)n1,20.6µM*,-12.8%,/,/,/,23.1µM*
c1ccc(Nc2nc3ccccc3[nH]2)nc1,?,16.6%,?,?,2µM*,?
Cc1ccccc1N(C)C1CN(C(=O)c2ccccn2)C1,/,2.8%[12.5 µM],/,/,/,/
Cc1ccc(CCCCCCCCCCCC(=O)O)cc1,/,2.6%,/,/,/,/
COc1cccc(-c2cc(N3CCN(C(=O)c4ccoc4)CC3)n3nc(-c4cccc(Cl)c4)cc3n2)c1,14.6µM*,?,/,/,/,8.2µM*
COc1ccc(OC)c(NC(=O)Cn2ccc3c(Cl)cccc32)c1,/,1.8%,/,/,/,/
COc1ccc(-c2oc(NC(=O)CSc3nncn3C)c(C#N)c2-c2ccc(OC)cc2)cc1,?,33.5%,18.4µM*,6.5%,22.0%,?
COCCNC(=O)c1cc(S(=O)(=O)N(C)C2CCCCC2)ccc1Cl,-27.6%,7.5%,/,/,/,-29.7%
O=C(CCS(=O)(=O)c1ccccc1)Nc1cccc(-c2nc3ccccc3s2)c1,?,2.3%,?,-27.9%,?,18.4µM*
Cc1cccc(C)c1NC(=O)C(=O)c1c(C)[nH]c2ccccc12,/,2.9%,/,/,/,/
COC(=O)c1ccc(/C=C2\Oc3cc(OS(C)(=O)=O)ccc3C2=O)cc1,/,12.1%,/,/,/,/
CCOC(=O)c1[nH]c(C)c(CCC(=O)N2CCC(C(=O)NCCN3CCCCC3C)CC2)c1C (configuration not stated),/,-0.9%,/,/,/,/
Cc1ccc2nc(-c3ccc(NC(=O)COC(=O)c4ccco4)cc3)sc2c1,-21.6%,-17.3%,?,7.08µM*,0.398µM*,?
CC(=O)N1CCSc2ccc(S(=O)(=O)NCCc3ccc(Cl)cc3)cc21,16.4µM*,-11.8%,?,?,16.6%,?
COc1ccc(OC)c(Nc2nc(N)c([N+](=O)[O-])c(NC3CCCCC3)n2)c1,8.2µM*,-5.5%,3.4%,1.5%,0.0%,?
O=C(O)/C(=C\c1c(C(=O)O)[nH]c2cc(Cl)cc(Cl)c12)c1ccccc1,-19.7%,35.5µM*,9.8%,/,/,-17.8%
CCc1ccc(NC(=O)c2ccc3c(c2)CCN3S(C)(=O)=O)cc1,?,?,/,/,/,25.9µM*
CCOC(=O)c1cnc2ccc(OC)cc2c1NCCc1ccccc1,?,?,/,/,/,10.3µM*
C/C(=N\O)c1ccc(OCCOc2ccc(/C(C)=N/O)cc2)cc1,/,12.6%,/,/,/,/
SMILES,DT40 TDP1 CPT,12-LOX inh,ELG1 DNA repair,Gal4-VP16 FLuc,RORg inh,TDP1 cell noCPT
Cc1c(O)ccc(/C=N/Nc2nc(-c3cccnc3)nc3ccccc23)c1O,5.17µM*,13.7%,5.17µM*,17.8µM*,4.47µM*,3.66µM*
CCCNC(=O)/C(=C/c1cn(S(=O)(=O)N(C)C)c2ccccc12)NC(=O)c1ccccc1OC,/,-25.6%,/,/,/,/
Cc1cc(=O)n(CC(=O)Nc2cccc(F)c2)c(-c2ccccc2)n1,/,6.0%,/,/,/,/
O=C1CN(C(=O)CCC(=O)N2CCC(CCOc3ccccc3F)C2)c2ccccc2N1 (configuration not stated),/,52.6%,/,/,/,/
Cc1ccc(Nc2c(-c3ccccn3)nc3cc(C)ccn23)cc1,4.61µM*,?,?,?,12.6µM*,2.91µM*
CCCn1c(N)c(C(=O)CSc2nc3ccccc3c(=O)n2Cc2ccccc2)c(=O)[nH]c1=O,3.2%,-15.5%,2.3%,?,5.01µM*,-19.5%
Cc1ccc(NC(=O)C[C@H]2NC(=O)c3ccccc3NC2=O)c(Cl)c1,/,7.5%,/,/,/,/
CC(=O)c1ccc(C(=O)N2CCc3c([nH]c4ccccc34)C2c2cccc(C)n2)s1 (configuration not stated),23.1µM*,-6.6%,?,-2.5%,33.2%,14.6µM*
COc1c(O)cccc1/C=N/NC(=O)Cn1ccnc1C,?,3.7%,23.1µM*,-24.3%,?,23.1µM*
Cc1nn(-c2cc(N3CCN(C(=O)c4ccc(F)cc4)CC3)ccc2[N+](=O)[O-])c(=O)c2ccccc12,/,-40.5%,/,/,/,/
C/C(c1cccs1)=[N+](\[O-])C(C)/C(=N/O)c1cccs1 (configuration not stated),/,22.5%,/,/,/,/
Cn1cc(-c2cc3n(n2)CCC(=O)N3CCCC(=O)NCc2ccccc2Cl)c2ccccc21,16.4µM*,-36.9%,/,/,/,13µM*
CCc1ccc(C(=O)Nc2cccc(C(C)=O)c2)cc1S(=O)(=O)N1CCOCC1,/,5.7%,/,/,/,/
O=C(NCCCN1CCOCC1)c1ccccc1N1C(=O)[C@@H]2Cc3c([nH]c4ccccc34)C(c3ccc(F)cc3)N2C1=O (some centres not stated),9.2µM*,-0.1%,?,-0.4%,17.3%,14.6µM*
Cc1ccc(C(=O)NNC(=O)c2ccc(S(=O)(=O)N3CCCCC3)cc2)cc1,5.17µM*,-12.8%,9.4%,/,/,23.1µM*
O=C(NC1CCCCC1)c1nnc2n1CCN(Cc1cccc(C(F)(F)F)c1)C2,/,-22.2%,/,/,/,/
